About 18,000 (5.8%) of roughly 310,000 compounds were called active. A call without a number means that no potency is given here. About 22% were inconclusive and are not listed. This is one part of a sample in which actives are shown more often than they occur. The call rests on the fitted dose curve; in most records, active means well fitted inhibition curve with a large enough effect; inconclusive means small, poorly fitted or top-dose-only effect, or another doubt; inactive means no such curve, though single readings can be large or run the other way.
Assay: Primary qHTS for delayed death inhibitors of the malarial parasite plastid, 48 hour incubation
Conditions: P. falciparum luciferase growth in erythrocytes; series mostly up to 28.7 µM
Procedure, shortened: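 Erythrocytes infected with P. falciparum carrying an integrated firefly luciferase reporter (2% hematocrit, 0.1% parasitemia final) were exposed to compounds in RPMI 1640 with 0.5% Albumax at 37 C, 5% CO2. Growth inhibition was scored as reduced luminescence.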
Potency means the concentration at half of the fitted maximal effect.

Structure (SMILES)	Potency
COc1c(O)ccc2c1CN1CCc3cc4c(cc3C1C2)OCO4 (stereo not given)	1.85 µM (active)
Cc1cc2c(c(=O)n1Cc1ccccc1)C1O[C@](CCCCN3C(=O)c4ccccc4C3=O)(Cc3ccccc31)O2	0.675 µM (active)
Cc1ccc(NC(=O)C2CCN(S(=O)(=O)c3ccc4c(c3)NC(=O)CO4)CC2)cc1C	inactive
CC(C)Cc1nnc(NC(=O)CCc2ccccc2)s1	inactive
Cc1ccc(S(=O)(=O)NC(=O)c2cccc(C)c2)cc1	inactive
CCc1ccccc1NC(=O)c1cccs1	inactive
Cc1c(O)c(C)c2c(c1O)C(=O)C[C@@H](c1ccccc1)O2	13.1 µM (active)
CN(CC(=O)Nc1cccc(F)c1)C(=O)C1CSC2(C)CCC(=O)N12 (stereo not given)	inactive
COc1ccc(C(=O)O/N=C(\N)Cc2ccc(Cl)cc2Cl)cc1OC	13.1 µM (active)
O=C(Nc1ccccc1N1CCCCC1)c1cccc(F)c1	inactive
CC1CCN(c2nc3c(c(=O)[nH]c(=O)n3C)n2CCCc2ccccc2)CC1	11.7 µM (active)
Cc1cccc(N(C(=O)Cc2cccs2)C(C(=O)NCc2ccco2)c2ccncc2)c1 (stereo not given)	inactive
COc1ccc(C(=O)NC2CC2)cc1OC1CCN(C/C=C/c2ccccc2)CC1	inactive
Cn1c(=O)[nH]c(=O)c2c1nc(N1CCCCCC1)n2CC(=O)c1ccccc1	inactive
CCOc1ccccc1NS(=O)(=O)c1cc2c3c(c1)C(C)C(=O)N3CCC2 (stereo not given)	inactive
O=C(CN1C(=O)c2ccccc2S1(=O)=O)NC1CCCCC1	inactive
O=C(Nc1ccccc1C(=O)N1CCCCC1)c1ccco1	inactive
COc1ccc(CNCCCO)cc1OC	inactive
O=C(NCCOc1cccnc1)c1ccc(OC2CCN(Cc3ccccn3)CC2)cc1	inactive
COc1cccc(NC(=O)CSc2nnc(Cc3ccc(OC)c(OC)c3)o2)c1	inactive
COc1cc(C(=S)NC2CCCCC2)ccc1O	10.4 µM (active)
CN(C(=O)COc1ccccc1)c1nnc(-c2ccncc2)s1	inactive
COc1ccc(OC)c(C(=O)NC(CC(N)=O)c2ccc(N3CCC(N4CCCCC4)CC3)c([N+](=O)[O-])c2)c1 (stereo not given)	inactive
Cc1ccc2c(cnn2C(=O)CCC(=O)NC2CCCC2)c1	inactive
CCOC(=O)CCCNC(=O)COC(=O)/C=C/c1ccc2c(c1)OCO2	inactive
CC(=O)Cn1cnc2c(cnn2-c2ccccc2)c1=O	inactive
CCn1cc(C(=O)NCCCN2CCCCCC2)c(=O)c2cc(S(=O)(=O)N3CCc4ccccc4C3)ccc21	5.22 µM (active)
Cc1ccc(C(C)C)c(OCCSc2nc3ccccc3n2CC(=O)O)c1	inactive
COc1ccccc1C(=O)NC(CCSC)C(=O)NNC(=O)c1ccccc1C (stereo not given)	inactive
O=C(Nc1cccc2cccnc12)c1cccc(Cl)c1	inactive

Source: PubChem BioAssay AID504832 (National Center for Advancing Translational Sciences (NCATS), 2011)
